TGFb SMAD3 inh – TGF-b pathway inhibition; HepG2 CAGA-GFP TGF-b/SMAD3 reporter, GFP fluorescence, 18 h; TGF-beta stimulated, 500 pg/mL final; Potency, µM (highest dose often 46.1 µM), actives largely listed as inhibitors; 410,000 compounds, 1.2% hits; also: nearly all actives have a fitted effect of over 65% in size
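Using HEPG2 CAGA-GFP reporter cells at 1000 cells/well, we pinned test compounds, stimulated with recombinant TGF-beta (500 pg/mL final) and measured total well GFP after 18 h.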
DT40 TDP1 CPT – DT40-hTDP1 cell growth loss with CPT | chicken DT40 Tdp1-/-;hTDP1 cells + 20 nM CPT, ATP luminescence, 48 h | 420,000 compounds, 12% hits | AID 686979 | Potency, µM (doses to about 46.2 µM), usual class: inhibitors; also: nearly all actives have a fitted effect of over 55% in size
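Cell growth measured by CellTiter-Glo luminescence after a minimum 48 h, 37 C compound exposure with 20 nM CPT in Tdp1-knockout DT40 cells stably expressing hTDP1, seeded 400/well; qHTS titration format.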
TDP1 block – TDP1 (human) enzyme inhibition; Q9NUW8; recombinant TDP1, AlphaScreen DNA substrate cleavage; Potency, µM (top dose mostly 130 µM), most hits filed as inhibitors; 350,000 compounds, 0.28% hits; also: nearly all actives have a fitted effect of over 40% in size
Target sequence (Q9NUW8 whole entry, looked up): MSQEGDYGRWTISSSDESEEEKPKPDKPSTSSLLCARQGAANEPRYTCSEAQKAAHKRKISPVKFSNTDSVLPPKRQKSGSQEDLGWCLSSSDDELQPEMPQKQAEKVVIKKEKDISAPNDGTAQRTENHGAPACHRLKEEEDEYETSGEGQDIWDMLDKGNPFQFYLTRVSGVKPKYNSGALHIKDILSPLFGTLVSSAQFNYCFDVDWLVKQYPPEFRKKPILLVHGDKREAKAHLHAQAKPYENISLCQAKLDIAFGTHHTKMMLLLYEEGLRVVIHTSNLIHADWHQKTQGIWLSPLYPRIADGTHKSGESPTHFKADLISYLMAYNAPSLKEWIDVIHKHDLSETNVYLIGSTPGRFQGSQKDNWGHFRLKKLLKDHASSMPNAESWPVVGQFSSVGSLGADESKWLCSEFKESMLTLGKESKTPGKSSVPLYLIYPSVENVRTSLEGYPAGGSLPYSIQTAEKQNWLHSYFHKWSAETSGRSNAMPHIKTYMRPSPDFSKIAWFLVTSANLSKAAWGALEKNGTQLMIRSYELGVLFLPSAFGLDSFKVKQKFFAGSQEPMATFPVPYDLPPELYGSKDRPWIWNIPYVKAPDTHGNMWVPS
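AlphaScreen read-out: signal falls as enzyme removes the 3' tyrosine-FITC from a 5'-biotinylated DNA oligo (15 nM, 5 min, RT). Enzyme was E. coli-made recombinant Tdp1 at 1 nM, exposed to compound for 15 min beforehand; beads 10 ug/ml, 10 min.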
DT40 TDP1 no CPT – qHTS for Inhibitors of human tyrosyl-DNA phosphodiesterase 1 (TDP1): qHTS in cells in absence of CPT. DT40 Tdp1-/- hTDP1 cells, no CPT, ATP luminescence, 48 h. Potency, µM (series often up to 46.2 µM), hits mostly inhibitors. 420,000 compounds, 15% hits. AID 686978, 2013; also: nearly all actives have a fitted effect of over 55% in size
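Readout: luminescence from CellTiter-Glo after 30 min in the dark at RT. Cells: DT40 Tdp1-/- with stable hTDP1, 400/well. Exposure: compounds alone, ≥48 hr, 37 °C.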
HepG2 viability – counter-screen for TGF-b inhibitors: cytotoxicity in HepG2 cells. HepG2 CAGA-GFP viability, ATP luminescence, 18 h. Potency, µM (top dose mostly 46.1 µM), actives largely listed as cytotoxic. 410,000 compounds, 0.76% hits. AID 588856
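HepG2 CAGA-GFP cells (1000/well, DMEM with 1% FBS) received compound, then TGF-beta at 500 pg/mL final, and were incubated 18 hours at 37 degrees C. Viability was read by CellTiter-Glo luminescence. Media-only wells were set as complete cell-killing and DMSO as no toxicity.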
IL-1B inflam inh – inflammasome signaling inhibition, IL-1 beta readout; activity change, % at 57.5 µM; 360,000 compounds, 4.7% hits; THP-1 LPS/ATP IL-1B secretion, AlphaLISA, 16 h; hits give low values; AID 743279; in the data active = activity change below about -50%; inconclusive = mostly about -30% to -49%
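THP-1 cells pretreated 1 hr with compounds (up to 57.5 uM final), then stimulated with LPS (250 ng/mL final) plus ATP (1.25 mM final); secreted IL-1B measured by AlphaLISA after 16 hr, decreased signal indicating inhibition.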
Large screens that a line does not name were inactive. Compounds with a hit are over-represented: about 19% of the library has one in this group of screens. Unless noted, calls follow the shape of the dose curve; as a rule, active = well fitted curve in the direction sought with a large enough effect; inconclusive = small, poorly fitted or top-dose-only effect, or another doubt; inactive = no such curve, though single readings can be large; an effect the other way counts as inactive or inconclusive.

Cc1ccc(CS(=O)(=O)c2ncc(Cl)c(C(=O)Nc3nc4ccc(F)cc4s3)n2)cc1	TGFb SMAD3 inh inconclusive, DT40 TDP1 CPT 5.2µM, DT40 TDP1 no CPT 2.6µM (no result: IL-1B inflam inh)
COc1cc(CN2CCN(Cc3ccc(C)cc3)C(CCO)C2)cc(OC)c1O (centres undefined)	DT40 TDP1 CPT 20.6µM, DT40 TDP1 no CPT inconclusive
COc1ccc(C(c2nnnn2C2CCCC2)N2CCC(C)CC2)c(OC)c1 (centres undefined)	DT40 TDP1 CPT 18µM, DT40 TDP1 no CPT 21µM
C[C@@H]1C[C@@H]2[C@H]3CCC4=CC(=O)C=C[C@]4(C)[C@]3(F)[C@@H](O)C[C@@]2(C)[C@@]1(O)C(=O)CO	none (no result: TGFb SMAD3 inh, HepG2 viability, IL-1B inflam inh)
C[C@@H](c1ccccc1)N1C[C@@H](COCc2ccccc2)Oc2cc(N3CCC[C@H]3CO)ccc2S1(=O)=O	DT40 TDP1 CPT inconclusive, DT40 TDP1 no CPT 20.6µM, IL-1B inflam inh inconclusive (no result: TGFb SMAD3 inh, TDP1 block, HepG2 viability)
C/C(=N\OC(=O)NC1CCCCC1)c1sc(-c2ccccc2)nc1C	DT40 TDP1 CPT 26µM, DT40 TDP1 no CPT 21µM, IL-1B inflam inh inconclusive
CCC(c1nnnn1Cc1ccco1)N1CCN(C(=O)c2ccco2)CC1 (centres undefined)	none
Cc1nc2cnc(OCc3ccccc3)nc2n(C)c1=O	none (no result: TGFb SMAD3 inh, TDP1 block, HepG2 viability, IL-1B inflam inh)
COc1cc2c(c(OC)c1OC)C(=O)C(=Cc1ccccc1)O2	DT40 TDP1 CPT inconclusive, DT40 TDP1 no CPT inconclusive (no result: TDP1 block)
Cc1cc(C)c(S(=O)(=O)Nc2cccc(-c3cn4ccccc4n3)c2)c(C)c1	TGFb SMAD3 inh inconclusive, DT40 TDP1 CPT 18µM, DT40 TDP1 no CPT 29µM (no result: IL-1B inflam inh)
COc1ccc(CNC(=O)c2cnn(-c3ccc(OC)cc3)c2C2CCN(C(=O)OC(C)(C)C)CC2)cc1	TGFb SMAD3 inh 11µM, DT40 TDP1 CPT inconclusive, DT40 TDP1 no CPT inconclusive (no result: IL-1B inflam inh)
COc1cccc(Nc2ncnc3sccc23)c1	DT40 TDP1 CPT inconclusive, DT40 TDP1 no CPT inconclusive
O=C(OCc1ccccc1)N1CCC2CC1c1c(Cl)cccc12 (centres undefined)	DT40 TDP1 CPT inconclusive, DT40 TDP1 no CPT 18µM (no result: TDP1 block)
Cc1cc(C)c2c(CC(=O)N(Cc3ccccc3)C3CCS(=O)(=O)C3)coc2c1 (centres undefined)	TGFb SMAD3 inh inconclusive, DT40 TDP1 CPT inconclusive, DT40 TDP1 no CPT inconclusive (no result: IL-1B inflam inh)
COCCN(C(=O)CSc1nnc(-c2ccc(C(C)(C)C)cc2)n1N)c1c(N)n(CC(C)C)c(=O)[nH]c1=O	none
COc1ccc(S(=O)(=O)N(C)[C@H]2C[C@H]3c4cc(N5CCN(C)CC5)ccc4CCN3C(=O)[C@H]2[C@H](C)O)cc1	none (no result: TDP1 block)
CCN1CCN(c2nn3c(=O)c4ccccc4nc3c3ccccc23)CC1	DT40 TDP1 CPT inconclusive, DT40 TDP1 no CPT 16µM, IL-1B inflam inh -58
Cc1cccc(OC(=O)c2cc(-c3ccc(Cl)cc3)on2)c1C	none (no result: IL-1B inflam inh)
CN1CCN(c2c([N+](=O)[O-])cnc3ccccc23)CC1	none (no result: TDP1 block)
CC(C)(C)c1csc(NC(=O)c2ccncc2)n1	DT40 TDP1 CPT inconclusive, DT40 TDP1 no CPT 21µM
COc1ccc(N2CCN(C(=O)c3ccc4c(c3)N(Cc3cccc(Cl)c3)C(=O)c3ccccc3S4(=O)=O)CC2)cc1	TGFb SMAD3 inh inconclusive (no result: IL-1B inflam inh)
C[C@H](c1ccccc1)N1C[C@@H](COCc2ccccc2)Oc2cc(N3CC[C@H](N(C)C)C3)ccc2S1(=O)=O	DT40 TDP1 CPT inconclusive, DT40 TDP1 no CPT 16µM (no result: TGFb SMAD3 inh, TDP1 block, HepG2 viability)
COc1ccc(N2CCN(C(c3nnnn3C3CCCC3)C(C)C)CC2)cc1 (centres undefined)	DT40 TDP1 CPT 21µM, DT40 TDP1 no CPT 18µM
CCOC(=O)C1=NOC2(C1)C(=O)Nc1ccc(OC(F)(F)F)cc12 (centres undefined)	DT40 TDP1 CPT inconclusive, DT40 TDP1 no CPT 16µM (no result: TGFb SMAD3 inh, TDP1 block, HepG2 viability)
CCC(C(=O)Nc1cccc(S(=O)(=O)N(C)c2ccccc2)c1)c1ccccc1 (centres undefined)	TGFb SMAD3 inh inconclusive, DT40 TDP1 CPT 18µM, DT40 TDP1 no CPT 18µM
COC(=O)c1ccccc1NC(=O)Cn1c(=O)n(CCCC(=O)NCc2ccccc2OC)c(=O)c2ccccc21	DT40 TDP1 no CPT inconclusive (no result: IL-1B inflam inh)
Cc1noc(Cn2c(=O)c3ccccc3n(CC(=O)Nc3ccc(F)cc3F)c2=O)n1	DT40 TDP1 CPT inconclusive (no result: IL-1B inflam inh)
